Test results from PubChem BioAssay AID1159580 (chemical genetic matrix, 2015).
The whole screen tested about 5,500 compounds, of which about 2,000 (36%) were called active. Inconclusive results (about 18%) are left out. Cut-off read from the data, not from the text of the source: active = normalized growth mostly below about 0.91 (no sharp cut-off); inconclusive = no clear call, values can overlap the other calls; inactive = mostly above about 0.92. The list shows a part of the results.

Assay: chemical genetic growth profiling, strain panel (AID 1159580);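 note: tested at 20 µM; growth read once vehicle control cultures reached saturation at 30 °C; 1 = growth at the plate median or of vehicle wells; lower values mean less growth of the strain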
Conditions: growth OD

Measured: normalized growth

Cn1nnnc1SCC1=C(C(=O)O)N2C(=O)C(NC(=O)C(O)c3ccccc3)C2SC1 (configuration not stated)
inactive: S. cerevisiae deletion strains, locus YJR075W, strain HOC1, active compounds read low 1.01 | S. cerevisiae deletion strains, locus YKL009W, strain mrt4, active compounds read low 1.01 | S. cerevisiae deletion strains, locus YKL068W, active compounds read low 1.01 | S. cerevisiae deletion strains, locus YKL085W, strain MDH1 (second series), active compounds read low 1.01 | S. cerevisiae deletion strains, locus YKL085W, strain MDH1, active compounds read low 1.01 | S. cerevisiae deletion strains, locus YKL160W, strain elf1, active compounds read low 0.95 | S. cerevisiae deletion strains, locus YKL190W, strain CNB1, active compounds read low 1.02 | S. cerevisiae deletion strains, locus YKR001C, strain vps1, active compounds read low 1 | S. cerevisiae deletion strains, locus YKR026C, strain gcn3, active compounds read low 0.974 | S. cerevisiae deletion strains, locus YKR091W, strain srl3, active compounds read low 0.981 | S. cerevisiae deletion strains, locus YLL001W, strain dnm1, active compounds read low 0.955 | S. cerevisiae deletion strains, locus YLL026W, active compounds read low 0.989 | S. cerevisiae deletion strains, locus YLL041C, strain sdh2, active compounds read low 0.968 | S. cerevisiae deletion strains, locus YLR027C, strain aat2, active compounds read low 0.982 | S. cerevisiae deletion strains, locus YLR039C, strain RIC1, active compounds read low 0.991 | S. cerevisiae deletion strains, locus YLR058C, strain SHM2, active compounds read low 1.02 | S. cerevisiae deletion strains, locus YLR102C, strain apc9, active compounds read low 1 | S. cerevisiae deletion strains, locus YLR113W, strain HOG1, active compounds read low 0.938 | S. cerevisiae deletion strains, locus YLR221C, strain rsa3, active compounds read low 0.98 | S. cerevisiae deletion strains, locus YLR258W, strain gsy2, active compounds read low 0.981 | S. cerevisiae deletion strains, locus YLR262C, strain YPT6 (second series), active compounds read low 0.973 | S. cerevisiae deletion strains, locus YLR262C, strain YPT6, active compounds read low 1.1 | S. cerevisiae deletion strains, locus YLR268W, strain sec22, active compounds read low 0.988 | S. cerevisiae deletion strains, locus YLR320W, strain mms22, active compounds read low 0.952 | S. cerevisiae deletion strains, locus YLR330W, strain CHS5, active compounds read low 1.01 | S. cerevisiae deletion strains, locus YLR342W, strain FKS1 (second series), active compounds read low 1.02 | S. cerevisiae deletion strains, locus YLR342W, strain FKS1, active compounds read low 0.972 | S. cerevisiae deletion strains, locus YLR357W, strain rsc2, active compounds read low 0.952 | S. cerevisiae deletion strains, locus YLR370C, strain arc18, active compounds read low 0.967 | S. cerevisiae deletion strains, locus YLR371W, strain rom2, active compounds read low 0.999 | S. cerevisiae deletion strains, locus YLR384C, strain iki3, active compounds read low 0.962 | S. cerevisiae deletion strains, locus YLR418C, strain cdc73, active compounds read low 1 | S. cerevisiae deletion strains, locus YML016C, strain PPZ1, active compounds read low 1.01 | S. cerevisiae deletion strains, locus YML032C, strain rad52, active compounds read low 1 | S. cerevisiae deletion strains, locus YML120C, strain ndi1, active compounds read low 0.964 | S. cerevisiae deletion strains, locus YML124C, strain tub3, active compounds read low 1.01 | S. cerevisiae deletion strains, locus YMR058W, strain fet3, active compounds read low 0.966 | S. cerevisiae deletion strains, locus YMR078C, strain ctf18, active compounds read low 1 | S. cerevisiae deletion strains, locus YMR125W, strain sto1, active compounds read low 0.973 | S. cerevisiae deletion strains, locus YMR129W, active compounds read low 0.981 | S. cerevisiae deletion strains, locus YMR205C, strain PFK2, active compounds read low 0.959 | S. cerevisiae deletion strains, locus YMR223W, strain ubp8, active compounds read low 1.01 | S. cerevisiae deletion strains, locus YMR231W, strain pep5, active compounds read low 0.971 | S. cerevisiae deletion strains, locus YMR263W, strain SAP30, active compounds read low 1.03 | S. cerevisiae deletion strains, locus YMR307W, strain GAS1, active compounds read low 0.993 | S. cerevisiae deletion strains, locus YNL067W, strain RPL9B, active compounds read low 1.03 | S. cerevisiae deletion strains, locus YNL071W, strain lat1, active compounds read low 0.978 | S. cerevisiae deletion strains, locus YNL128W, strain TEP1, active compounds read low 1.03 | S. cerevisiae deletion strains, locus YNL153C, strain GIM3, active compounds read low 1.03 | S. cerevisiae deletion strains, locus YNL183C, strain NPR1, active compounds read low 0.926 | S. cerevisiae deletion strains, locus YNL209W, strain ssb2, active compounds read low 0.982 | S. cerevisiae deletion strains, locus YNL233W, strain BNI4, active compounds read low 1.02 | S. cerevisiae deletion strains, locus YNL248C, strain rpa49, active compounds read low 0.968 | S. cerevisiae deletion strains, locus YNL250W, strain rad50, active compounds read low 1.01 | S. cerevisiae deletion strains, locus YNL271C, strain bni1, active compounds read low 1.01 | S. cerevisiae deletion strains, locus YNL298W, strain CLA4, active compounds read low 1.01 | S. cerevisiae deletion strains, locus YNL307C, strain MCK1, active compounds read low 1 | S. cerevisiae deletion strains, locus YNL322C, strain KRE1 (second series), active compounds read low 0.97 | S. cerevisiae deletion strains, locus YNL322C, strain KRE1, active compounds read low 1.02 | S. cerevisiae deletion strains, locus YNR049C, strain mso1, active compounds read low 0.972 | S. cerevisiae deletion strains, locus YNR052C, strain pop2, active compounds read low 0.997 | S. cerevisiae deletion strains, locus YOL006C, strain TOP1, active compounds read low 1.05 | S. cerevisiae deletion strains, locus YOL012C, strain htz1 0.993 | S. cerevisiae deletion strains, locus YOL147C, strain pex11, active compounds read low 0.999 | S. cerevisiae deletion strains, locus YOR001W, strain rrp6, active compounds read low 0.967 | S. cerevisiae deletion strains, locus YOR061W, strain CKA2, active compounds read low 1.02 | S. cerevisiae deletion strains, locus YOR069W, strain VPS5, active compounds read low 1.01 | S. cerevisiae deletion strains, locus YOR070C, strain gyp1, active compounds read low 0.979 | S. cerevisiae deletion strains, locus YOR080W, strain dia2, active compounds read low 0.97 | S. cerevisiae deletion strains, locus YOR083W, strain WHI5, active compounds read low 0.958 | S. cerevisiae deletion strains, locus YOR106W, strain vam3, active compounds read low 0.945 | S. cerevisiae deletion strains, locus YOR136W, strain idh2, active compounds read low 0.995 | S. cerevisiae deletion strains, locus YOR144C, strain elg1, active compounds read low 1 | S. cerevisiae deletion strains, locus YOR184W, strain ser1, active compounds read low 0.99 | S. cerevisiae deletion strains, locus YOR231W, strain MKK1, active compounds read low 0.996 | S. cerevisiae deletion strains, locus YOR265W, strain rbl2, active compounds read low 0.975 | S. cerevisiae deletion strains, locus YOR270C, strain vph1, active compounds read low 0.974 | S. cerevisiae deletion strains, locus YOR290C, strain snf2, active compounds read low 0.924 | S. cerevisiae deletion strains, locus YOR316C, strain cot1, active compounds read low 0.996 | S. cerevisiae deletion strains, locus YPL051W, strain arl3, active compounds read low 0.964 | S. cerevisiae deletion strains, locus YPL055C, strain LGE1, active compounds read low 1.07 | S. cerevisiae deletion strains, locus YPL078C, strain atp4, active compounds read low 0.968 | S. cerevisiae deletion strains, locus YPL106C, strain sse1, active compounds read low 0.958 | S. cerevisiae deletion strains, locus YPL240C, strain hsp82, active compounds read low 0.991 | S. cerevisiae deletion strains, locus YPL241C, strain CIN2, active compounds read low 1.01 | S. cerevisiae deletion strains, locus YPL256C, strain CLN2, active compounds read low 0.987 | S. cerevisiae deletion strains, locus YPR119W, strain clb2, active compounds read low 0.991 | S. cerevisiae deletion strains, locus YPR141C, strain kar3, active compounds read low 1 | S. cerevisiae deletion strains, locus YPR163C, strain tif3, active compounds read low 0.994 | S. cerevisiae deletion strains, locus YPR167C, strain met16, active compounds read low 1.01 | S. cerevisiae deletion strains, strain wtn01, active compounds read low 1 | S. cerevisiae strains, strain wild type, active compounds read low 1.02
